Data reported in PubChem BioAssay (NCI).
“And” between values parts separate entries of the source, which are not always exact repeats. Equal entries are not always repeated. About 83,000 compounds went through this panel and 20% of them were active in at least one assay; those are over-represented in the sample as a whole.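 Growth was measured after 48 h exposure to one concentration of compound in 96-well plates. Values under 10 count as active.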 The source made the active and inactive calls.

Columns and labels:
Experiment in all cases: NCI-60 one-dose screen, 48 h (100 = growth as untreated, 0 = no growth, -100 = all killed)
Conditions in all cases: 10 µM unless noted
HCT-15 colon = system: HCT-15 colon
HT29 colon = system: HT29 colon
SNB-19 CNS = system: SNB-19 CNS
U251 CNS = system: U251 CNS
PC-3 prostate = system: PC-3 prostate
SK-MEL-5 melanoma = system: SK-MEL-5 melanoma
UACC-62 melanoma = system: UACC-62 melanoma
LOX IMVI melanoma = system: LOX IMVI melanoma
SK-MEL-28 melanoma = system: SK-MEL-28 melanoma
SNB-75 CNS = system: SNB-75 CNS

Structure (SMILES) | growth (HCT-15 colon) | growth (HT29 colon) | growth (SNB-19 CNS) | growth (U251 CNS) | growth (PC-3 prostate) | growth (SK-MEL-5 melanoma) | growth (UACC-62 melanoma) | growth (LOX IMVI melanoma) | growth (SK-MEL-28 melanoma) | growth (SNB-75 CNS)
Nc1n[nH]c2cccc(C#Cc3cccc(NC(=O)c4ccc(N5CCOCC5)c(C(F)(F)F)c4)c3)c12 | 8.44% (active) | 3.29% (active) | 26.1% (inactive) | 16.6% (inactive) | 1.76% (active) | 23.4% (inactive) | -5.9% (active) | -96.9% (active) | 8.55% (active) | 
Cc1n(Cc2ccc3ccccc3c2)c(Cl)c(Cl)[n+]1Cc1ccc2ccccc2c1 | 92.5% (inactive) | 19.2% (inactive) | 23.3% (inactive) | 19.8% (inactive) | 12.2% (inactive) | -79.4% (active) | -40.3% (active) | 27.8% (inactive) | 26.6% (inactive) | 
COc1cc(N=Nc2ccc(O)c3ncccc23)c2ncccc2c1 | 27.5% (inactive) | 44.5% (inactive) | 47.6% (inactive) | 16.5% (inactive) | 32.4% (inactive) | 43.1% (inactive) | 6.71% (active) | 4.79% (active) | 42% (inactive) | 
COC(=O)/C=C1/SC(N2N=C(c3cccs3)CC2c2ccc(F)cc2)=NC1=O (stereo unspecified) | -9.66% (active) | 13.3% (inactive) | 76.4% (inactive) | 22.1% (inactive) | 64.5% (inactive) | 54.1% (inactive) | 56.8% (inactive) | -46.5% (active) | 43.8% (inactive) | 
COc1ccc(N2CCN(S(=O)(=O)c3oc(-c4ccccc4)nc3C#N)CC2)cc1 | 9.51% (active) | 50.6% (inactive) | 92.2% (inactive) | 88.2% (inactive) | 92% (inactive) | 81.2% (inactive) | 85.5% (inactive) | 4.64% (active) | 98.6% (inactive) | 
O=C1C=C(Nc2ccccc2)c2ncccc2C1=O | -68.7% (active) | -37% (active) | -92.8% (active) | -97.9% (active) | -17.7% (active) | -97.8% (active) | -92.3% (active) | -77.7% (active) | -81.3% (active) | 
COc1cc2cc(NCc3ccncc3)nc(C)c2cc1OC | 82.9% (inactive) | 91.6% (inactive) | 93.8% (inactive) | 78.5% (inactive) | 77.8% (inactive) | 95.2% (inactive) | 97.8% (inactive) | 88% (inactive) | 99.2% (inactive) | 
COC(=O)c1c2c(c(C)[n+]([O-])c1C)C(=O)C(NCCN1CCOCC1)=CC2=O | 69.1% (inactive) | 27.4% (inactive) | 87.5% (inactive) | 83.6% (inactive) | 75.2% (inactive) | 48.5% (inactive) | 68.4% (inactive) | 57.2% (inactive) | 95.2% (inactive) | 
CCOc1nc(-c2ccccc2)cc2c(O)c(C(=O)N/N=C/c3ccc(N(C)C)cc3)[nH]c(=O)c12 | 117% (inactive) | 145% (inactive) | 133% (inactive) | 94.7% (inactive) | 88.9% (inactive) | 105% (inactive) | 98.2% (inactive) | 97.8% (inactive) | 98.5% (inactive) | 
O=C1N=c2ccccc2=C1c1sc(=S)n(C2CC(=O)N(c3ccc(Cl)cc3)C2=O)c1O (stereo unspecified) | 93.7% (inactive) | 114% (inactive) | 102% (inactive) | 104% (inactive) | 86.6% (inactive) | 102% (inactive) | 95.9% (inactive) | 89.5% (inactive) | 109% (inactive) | 
Cc1c(C(=O)OCCCCOC(=O)c2c(C)n(C)c3scc[n+]23)[n+]2ccsc2n1C | 106% (inactive) | 107% (inactive) | 101% (inactive) | 103% (inactive) | 92.3% (inactive) | 142% (inactive) | 95.7% (inactive) | 102% (inactive) | 104% (inactive) | 
Cc1ccc(C(=O)Nc2nc3c(s2)CN(Cc2ccccc2)CC3)cn1 | 49.5% (inactive) | 59.1% (inactive) |  | 92.9% (inactive) | 74.1% (inactive) |  | 74.5% (inactive) | 87% (inactive) | 94.3% (inactive) | 66.9% (inactive)
COc1ccc(-c2[nH]c3ccccc3c2-c2ccc(OC)cc2)cc1 | 39.8% (inactive) | 29.8% (inactive) | 53.6% (inactive) | 44% (inactive) | 47.5% (inactive) | 58.1% (inactive) | 56.7% (inactive) | 46.3% (inactive) | 51.4% (inactive) | 
Cc1c(C(C)(C)O)cn2ncnc(Oc3ccc(NC(=O)Nc4ccc(Cl)c(C(F)(F)F)c4)cc3)c12 | 36.8% (inactive) | 34.6% (inactive) | 30.8% (inactive) | 31.8% (inactive) | 21.5% (inactive) | 56.2% (inactive) | 55.5% (inactive) | -9.63% (active) | 53.1% (inactive) | 
COc1ccc(Nc2nn3c(SCC(=O)c4ccc(C)cc4)nnc3s2)cc1 | 105% (inactive) | 105% (inactive) | 98.8% (inactive) | 106% (inactive) | 85.5% (inactive) | 95.4% (inactive) | 83.7% (inactive) | 95.9% (inactive) | 109% (inactive) | 
O=C1/C(=C/c2cn(-c3ccccc3)nc2-c2ccccc2)SC(=S)N1c1ccccc1 | 101% (inactive) | 108% (inactive) | 93.4% (inactive) | 103% (inactive) | 77.9% (inactive) | 98.9% (inactive) | 87.5% (inactive) | 86.8% (inactive) | 97.4% (inactive) | 
CCC(=C(c1ccc(OCCCN(C)C)cc1)c1ccc(OCCCN(C)C)cc1)c1ccc(Cl)cc1 | -83.3% (active) | -74.5% (active) | -88.3% (active) | -83.4% (active) | -66.2% (active) | -96.3% (active) | -80% (active) | -84.3% (active) | -89.8% (active) | 
COc1ccc(/C=C(\C#N)c2cc3ccccc3[nH]2)cc1 | 14% (inactive) | 8.16% (active) |  | 18.7% (inactive) | 51% (inactive) | 22.2% (inactive) | 31.4% (inactive) | 30.3% (inactive) | 49.5% (inactive) | 
O=C(/C=C\c1ccc(Cl)c(Cl)c1)c1ccccc1 | 65.6% (inactive) and 100% (inactive) | 37.5% (inactive) and 88.8% (inactive) | 86.9% (inactive) and 98.4% (inactive) | 85.3% (inactive) | 98.8% (inactive) and 87.6% (inactive) | 97.2% (inactive) and 101% (inactive) | 91.7% (inactive) and 95.9% (inactive) | 10.8% (inactive) and 91.5% (inactive) | 102% (inactive) and 108% (inactive) | 
O=C(Nc1ccc2ccccc2c1)c1cc2ccccc2cc1O | 85.9% (inactive) | 98.9% (inactive) | 97.9% (inactive) | 87.2% (inactive) | 78% (inactive) | 86.7% (inactive) | 72.5% (inactive) | 94.4% (inactive) | 89.1% (inactive) | 
COc1ccc(-c2nn3c(-c4cc(F)c(Cl)cc4Cl)nnc3s2)cc1 | 42% (inactive) | 5.17% (active) | 40.6% (inactive) | 35.6% (inactive) | 42.8% (inactive) | 20.1% (inactive) | 44.4% (inactive) | 42.1% (inactive) | 36.7% (inactive) | 
CCOC(=O)CC1CSC(c2cccc(Cl)c2)=N1 (stereo unspecified) | 106% (inactive) | 102% (inactive) | 106% (inactive) | 102% (inactive) | 103% (inactive) | 100% (inactive) | 101% (inactive) | 95.7% (inactive) | 110% (inactive) | 
NS(=O)(=O)c1ccc(C(=O)N=Nc2c(O)[nH]c3c(F)cccc23)cc1 | 105% (inactive) | 99.6% (inactive) | 97.4% (inactive) | 98.6% (inactive) | 94.9% (inactive) |  | 99.6% (inactive) | 98% (inactive) | 105% (inactive) | 
COCCn1cc(-c2nc(-c3cn(CCOC)c4ncccc34)cs2)c2ccccc21 | 18.1% (inactive) | 89.5% (inactive) | 71.1% (inactive) | 72.8% (inactive) | 73.1% (inactive) | 7.97% (active) | 87.1% (inactive) | 86.1% (inactive) | 105% (inactive) | 
CC1=CC=C(NC(=O)/C=C/c2ccccc2)CC1Nc1nccc(-c2cccnc2)n1 (stereo unspecified) | 14.6% (inactive) | 13.6% (inactive) | 66.8% (inactive) | 38.1% (inactive) | 25.2% (inactive) | -42.9% (active) | 37.9% (inactive) | 41.3% (inactive) | 35.3% (inactive) | 
Cn1cc(C2=C(c3cccc4ccccc34)C(=O)NC2=O)c2cc(Br)ccc21 | 91.3% (inactive) | 90.5% (inactive) | 108% (inactive) | 91.7% (inactive) | 97.3% (inactive) | 93.5% (inactive) | 112% (inactive) | 89.8% (inactive) | 111% (inactive) | 
